Experimental data published in PubChem BioAssay.

system: Human papillomavirus type 1a E7 protein (residues 1-88); assay: HPV1a E7 small-molecule binders, primary screen, biochemical, small-molecule microarray, residues 1-88, 635 nm (AID 1129); conditions: small-molecule microarray binding, fluorescence 635 nm; higher = more signal

**Q.** How did the composite z-score turn out when `COCC(=C=CC[C@@H](O)c1ccc(CO)o1)CCO` was run?
**A.** 0.114

**Q.** `CC(C)N1C(=O)c2ccccc2[C@@H](C(=O)NCCCN(C)C)[C@@H]1c1ccc(CO)cc1` was tested. Which composite z-score did it give?
**A.** -0.163

**Q.** With `C=C[C@@H](COC(C)=O)N(Cc1ccc([N+](=O)[O-])cc1)S(=O)(=O)c1ccc(Br)cc1` as the compound, how does the composite z-score read?
**A.** 1.17

**Q.** `CC(C)C(=C=CC[C@@H](O)c1ccccc1OCCO)C[C@@H](O)c1ccccn1` was tested. Which composite z-score did it give?
**A.** 0.647

**Q.** With `C=CCNC(=O)[C@@H]1[C@H]2C(=O)O[C@H](c3ccccc3)[C@H](c3ccccc3)N2[C@H](c2ccc(O)cc2)[C@@]12C(=O)N(C(=O)OCCOC)c1ccccc12` as the compound, how does the composite z-score read?
**A.** 1.21

**Q.** `CC(C)(C)OC(=O)CC[C@@]1(C(=O)NCCN2CCOCC2)N=C(c2ccc(OCCCO)cc2)O[C@@H]1c1ccccc1` was tested. Which composite z-score did it give?
**A.** 1.19

**Q.** How did the composite z-score turn out when `N#Cc1ccc(NN2C(C(O)C3CCCCC3)C=CC3C(=O)N(c4ccccc4)C(=O)C32)cc1` (stereo unspecified) was run?
**A.** 1.27

**Q.** For `C=CCN1C(=O)[C@]2(O[C@H](CCO)[C@@H]([Si](C)(C)c3ccc(OC)cc3)[C@@H]2C)c2cc(NC(=O)[C@H](C)O)ccc21`, which composite z-score is on record?
**A.** 1.22

**Q.** `O=C1O[C@H](c2ccccc2)[C@H](c2ccccc2)N2[C@H]1[C@@H](C(=O)N1CCN(c3ncccn3)CC1)[C@]1(C(=O)Nc3ccccc31)[C@H]2c1ccc(OCCO)cc1` was tested. Which composite z-score did it give?
**A.** 1.19

**Q.** For `O=C1OCCC/C=C\[C@H]2OC34C=CCN(Cn5nnc6ccccc65)C(=O)[C@H]3N(CCCCCO)C(=O)[C@@H]4C12` (stereo partly specified), which composite z-score is on record?
**A.** -0.654

**Q.** How did the composite z-score turn out when `COc1cc2c(cc1OC)CN(C(=O)[C@@H]1[C@H]3C(=O)O[C@H](c4ccccc4)[C@H](c4ccccc4)N3[C@H](c3ccccc3OCCO)[C@@]13C(=O)Nc1ccc(C#CCNC(N)=O)cc13)CC2` was run?
**A.** 0.923
